ChEMBL document CHEMBL3988442, “University of Dundee, Small-Polar-MMV Screening Library” (2021)
Where “and” joins values, the source holds several entries; their conditions need not be identical. Equal entries are not always repeated. Screen size: about 34,000 compounds; about 290 (0.85%) showed an effect of 50% or more. This excerpt belongs to a sample that is enriched for strong results.

System: Plasmodium falciparum
Experiment: Plasmodium falciparum sporozoite viability assay
Assay type: functional, organism-based
Set-up: scale not given: in the data most compounds retested in dose-response had high values

Compound: O=C(Cn1cc(C2CC2)nn1)N(Cc1ccco1)CC1CCCO1 (configuration not stated)
- Percent Effect: -0.6519%

Compound: N#Cc1c(C2CCOC2)cc(-c2ccc(N3CCCCC3)cc2)nc1N (configuration not stated)
- Percent Effect (10 mM as filed; unlikely as a test dose): 29.44% and 63.96% and 52.39%

Compound: Cc1cccnc1CNc1cc(N2CCCC2CO)ncn1 (configuration not stated)
- Percent Effect: -13.57%

Compound: Cc1ncccc1NC(=O)[C@@H]1CCO[C@@H]2CCN(c3ccncn3)C[C@H]21
- Percent Effect: 1.798%

Compound: CN1CCC(c2cccc(-c3cccc(C(=O)O)c3)n2)CC1
- Percent Effect: 10.86%

Compound: Cc1nc(C)n(C2CCCN(C(=O)c3csc(CC(C)C)n3)C2)n1 (configuration not stated)
- Percent Effect: 0.06439%

Compound: Cc1nc(C)n(C2CCCN(C(=O)CCOC(C)C)C2)n1 (configuration not stated)
- Percent Effect: 5.53%

Compound: Cc1cc(CN(C)C(=O)c2ccc(N(C)C)nc2)no1
- Percent Effect: 3.089%

Compound: O=C(Nc1cccc(Cl)c1)c1nn(C2CCS(=O)(=O)C2)c2c1CCCC2 (configuration not stated)
- Percent Effect (10 mM as filed; unlikely as a test dose): 70.24% and 80.75% and 81.2%

Compound: Cc1nc(CC(=O)N2CCC(c3nn(C)c4ncccc34)CC2)cs1.Cl
- Percent Effect: 3.729%

Compound: Cc1nc(C)n(CC2CCCN(CCOc3ccccc3C#N)C2)n1 (configuration not stated)
- Percent Effect: 12.74%

Compound: COCC(=O)N1CC(c2ccnc(Nc3ccc(C)cn3)n2)C1
- Percent Effect (10 mM as filed; unlikely as a test dose): 0.1159% and 3.964% and -12.15%

Compound: Cc1nn(C)c(N2CCOCC2)c1CNCc1ccc(N(C)C)nc1
- Percent Effect (10 mM as filed; unlikely as a test dose): 6.683% and 14.39% and 13.71%

Compound: COc1cccc(OCC2CCCN(C(=O)c3cnc(C)nc3O)C2)c1 (configuration not stated)
- Percent Effect: -6.706%

Compound: CC(NC(=O)CCCc1nc(C(C)(C)C)no1)c1ccccn1 (configuration not stated)
- Percent Effect: 4.866%

Compound: O=C(C1CCOCC1)N1CC[C@@H](O)[C@@H]1Cc1ccccc1
- Percent Effect: -0.722%

Compound: O=C(CC1CC1)N1Cc2nccn2CC(Cn2ncccc2=O)C1 (configuration not stated)
- Percent Effect: 1.18%

Compound: CC(C)c1ncc2c(n1)CN(Cc1nc(-c3ccoc3)no1)CC2
- Percent Effect (10 mM as filed; unlikely as a test dose): 11.99% and 7.268% and 10.61%

Compound: O=C(C1CCOC1)N1C[C@H]2CN(Cc3cccc(F)c3)C(=O)[C@H]2C1 (some centres not stated)
- Percent Effect: 12.32%

Compound: CN(C)C(=O)N1CCN(Cc2cnc(-c3ccsc3)s2)CC1
- Percent Effect: -10.41%

Compound: CCn1cnnc1C1CCN(C(=O)COCCc2ccccc2)CC1
- Percent Effect (10 mM as filed; unlikely as a test dose): -3.699% and -24.35% and -22.69%

Compound: Cc1cnn(CC2CN(Cc3nc4ccccc4o3)CCO2)c1 (configuration not stated)
- Percent Effect: -0.5102%

Compound: CC1COCCN1C(=O)COc1cccc(Oc2ccccn2)c1 (configuration not stated)
- Percent Effect (10 mM as filed; unlikely as a test dose): -6.319% and -6.647% and 2.396%

Compound: CN(C)c1ncc(-c2cncnc2)c(C2CNCCO2)n1.Cl (configuration not stated)
- Percent Effect: -2.536%

Compound: Cc1nccn1C1CCCN(C(=O)Cc2cn3ccccc3n2)C1 (configuration not stated)
- Percent Effect: 3.916%

Compound: Cl.c1ccc(-c2ccc(C3CNCCO3)nc2)cc1 (configuration not stated)
- Percent Effect (10 mM as filed; unlikely as a test dose): 93.99% and 69.13% and 81.53%

Compound: Cc1nn(C)cc1CN(C)Cc1cc2c(cc1OC(F)F)OCO2
- Percent Effect: 5.075%

Compound: O=C(c1ccc(-c2cccc3c2CCNC3)o1)N1CCCCC1
- Percent Effect: -26%

Compound: CN1CCOC(CNC(=O)CCCOc2cccc(F)c2)C1 (configuration not stated)
- Percent Effect (10 mM as filed; unlikely as a test dose): 7.848% and 7.883% and 5.332%

Compound: O=C(c1ccc(C2CCCO2)s1)N1CCN(c2ccccc2F)CC1 (configuration not stated)
- Percent Effect (10 mM as filed; unlikely as a test dose): 80.46% and 89.28% and 82.47%

Compound: CCc1[nH]ncc1C(=O)N1CCCC(n2cncn2)C1 (configuration not stated)
- Percent Effect: -4.375%

Compound: O=C(O)CC(O)(CC(=O)O)C(=O)O.OC1CCN(Cc2ccnc(-c3cccnc3)n2)CC1
- Percent Effect: -11.33%

Compound: CSc1ccccc1C(=O)Nc1ccc(OC2CCN(C)CC2)cc1
- Percent Effect (10 mM as filed; unlikely as a test dose): 86.05% and 73.83% and 74.05%

Compound: Cc1noc(C)c1C(=O)NCc1cccnc1N(C)C
- Percent Effect: 5.354%

Compound: Cc1cc(C)n(CC2CCCN2CC(=O)NC2CCOCC2)n1 (configuration not stated)
- Percent Effect: -10.14%

Compound: Cc1ccnc(NC(=O)C2(n3cnnn3)CCCCC2)c1
- Percent Effect: -7.357%

Compound: CC(=O)Nc1ncc(S(=O)(=O)Nc2cccc(C)c2)s1
- Percent Effect (10 mM as filed; unlikely as a test dose): -25.8% and -18.95%

Compound: COc1ccccc1OCCC(=O)N1CCCCC1c1nccs1 (configuration not stated)
- Percent Effect: -5.924%

Compound: CC(C)c1nccn1-c1cncc(C2CCCN(C3CCCC3)C2)n1 (configuration not stated)
- Percent Effect: -6.527%

Compound: CC(=O)N1Cc2ccccc2CC1C(=O)Nc1cc(C)ccn1 (configuration not stated)
- Percent Effect (10 mM as filed; unlikely as a test dose): 71.78% and 85.23%

Compound: CCOc1ccc(C#N)cc1NCC(=O)NC(=O)Nc1ccccc1
- Percent Effect: -20.07%

Compound: CC(C(=O)NCc1ccnc(N2CCOCC2)c1)n1cccn1 (configuration not stated)
- Percent Effect: 3.476%

Compound: CCc1nc(CN2CCCN(Cc3cnn(C)c3)CC2)no1
- Percent Effect: -9.563%

Compound: Cc1c(F)cc(C(=O)O)cc1S(=O)(=O)Nc1ccc2c(c1)OCCO2
- Percent Effect (10 mM as filed; unlikely as a test dose): 59.81% and 58.05% and 66.51%

Compound: CC(=O)NC1CCCN(C(=O)Nc2cnc3c(cnn3C(C)C)c2)C1 (configuration not stated)
- Percent Effect: -3.926%

Compound: Cc1cc(CN2CCN(C(=O)c3sccc3C3CC3)CC2)no1
- Percent Effect: 1.531%

Compound: Cc1cccc(NC2CCN(C(=O)Nc3cc(F)cc(F)c3)CC2)n1
- Percent Effect (10 mM as filed; unlikely as a test dose): -0.7988% and 3.277% and 6.003%

Compound: Cl.Cn1ncc2c1CCCC2NCc1cccc(F)c1 (configuration not stated)
- Percent Effect: -6.761%

Compound: CNC(=O)CCNC(=O)CCc1c(C)nc2cc(O)nn2c1C
- Percent Effect: 8.263%

Compound: CC[S+]([O-])CCc1nc(CC(C)C)nn1-c1ccc2c(c1)OCCO2 (configuration not stated)
- Percent Effect (10 mM as filed; unlikely as a test dose): 61.59% and 54.31%

Compound: Cc1ncncc1-c1ccnc(NC(C)C)n1
- Percent Effect: -0.5927%

Compound: O=C(Nc1cc(-c2ccccc2)on1)N1CC[C@H](O)C1
- Percent Effect (10 mM as filed; unlikely as a test dose): -24.83% and -17.1%

Compound: O=C(Nc1cc(CCC2CCN(CCO)CC2)ccn1)c1ccccn1
- Percent Effect (10 mM as filed; unlikely as a test dose): 45.19% and 58.77% and 35.89%

Compound: CC(O)CN1CCN(Cc2csc(-c3ncccn3)n2)CC1 (configuration not stated)
- Percent Effect (10 mM as filed; unlikely as a test dose): 68.95% and 42.73% and 61.03%

Compound: COCC(=O)N1CC[C@@H]2O[C@H](COCc3ccncc3)CC[C@@H]21.O=C(O)C(F)(F)F
- Percent Effect: -3.886%

Compound: Cc1cccc(NC(=O)c2[nH]nc(C(C)C)c2Br)n1
- Percent Effect (10 mM as filed; unlikely as a test dose): 102.6% and 98.53% and 104.2%

Compound: CN(C)CCNC(=O)C1Cc2nc(-c3ccccc3)sc2N1CC1CC1.O=C(O)C(F)(F)F (configuration not stated)
- Percent Effect (10 mM as filed; unlikely as a test dose): 63.41% and 51.04% and 49.77%

Compound: COc1ccc2c(c1)CN(c1cc(N3CCCC3CO)ncn1)CC2 (configuration not stated)
- Percent Effect: -18.73%

Compound: CNc1cc(C)nc(N2C[C@H](C3CC3)[C@@H](N)C2)n1
- Percent Effect (10 mM as filed; unlikely as a test dose): 11.54% and 8.166% and -2.157%

Compound: CCn1ncc2c1CCCC2NCc1ccc2c(c1)CCO2 (configuration not stated)
- Percent Effect (10 mM as filed; unlikely as a test dose): 59.7% and 48.65% and 59.52%

Compound: COCCN(C)c1ccc(NCc2ccsc2)nc1
- Percent Effect (10 mM as filed; unlikely as a test dose): 67.62% and 57.94%

Compound: Cc1csc(NC(=O)c2cnc(C3CCCN(C)C3)cn2)n1 (configuration not stated)
- Percent Effect (10 mM as filed; unlikely as a test dose): 50.33% and 85.32% and 71.26%
